Screens: PubChem BioAssay, National Center for Advancing Translational Sciences (NCATS)
Shown are actives, neighbours in structure and some others; about 21% of the full set was active somewhere.
DT40 TDP1 CPT = DT40-hTDP1 cell growth loss with CPT. chicken DT40 Tdp1-/-;hTDP1 cells + 20 nM CPT, ATP luminescence, 48 h. Potency, µM (series often up to 46.2 µM), without a hit: at the highest dose activity change, negative = growth inhibition, hits mostly inhibitors. 420,000 tested, 12% active; also: potency is read from the fitted curve at half-maximal effect; nearly all actives have a fitted effect of over 55% in size
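Chicken DT40 Tdp1-/- cells stably complemented with human TDP1 were seeded at 400 cells/well in medium containing 20 nM camptothecin, exposed to pin-transferred compounds, and grown at 37 °C for at least 48 hr. Viability was read as ATP luminescence.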
VP16 counter = Gal4-VP16 reporter inhibition counter-screen; Drosophila S2 Gal4-VP16 UAS-luciferase, luminescence, 20 h; 310,000 tested, 3.5% active; Potency, µM (highest dose often 53.6 µM), for the others: at the highest dose activity, negative = inhibition, hits mostly inhibitors; AID 2546;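 also: Gal4-VP16 expression switched on by copper sulfate through the metallothionein promoter; potency is read from the fitted curve at half-maximal effect; nearly all actives have a fitted effect of over 50% in size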
DT40 TDP1 no CPT = qHTS for Inhibitors of human tyrosyl-DNA phosphodiesterase 1 (TDP1): qHTS in cells in absence of CPT; DT40 Tdp1-/- hTDP1 cells, no CPT, ATP luminescence, 48 h; Potency, µM (top dose mostly 46.2 µM), for the others: top-dose activity change, negative = growth inhibition, hits mostly inhibitors; 420,000 tested, 15% active; AID 686978, 2013; also: potency is read from the fitted curve at half-maximal effect; nearly all actives have a fitted effect of over 55% in size
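Growth kinetics read by CellTiter-Glo luminescence after ≥48 hr at 37 °C. Cells: DT40 Tdp1-/- stably carrying human TDP1, 400 per well, compound exposure in the absence of CPT (DMSO vehicle).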
RORg inh = blocks mouse ROR gamma transcriptional activity; Potency, µM (series often up to 53.6 µM), inactives show at the highest dose activity change, negative = inhibition, usual class: inhibitors; AID 2551; P51450; 310,000 tested, 5.4% active; Drosophila S2 Gal4-RORgamma UAS-luciferase reporter, 20 h; also: potency is read from the fitted curve at half-maximal effect; nearly all actives have a fitted effect of over 60% in size
Target sequence (P51450 whole entry, looked up, the tested form may be a part): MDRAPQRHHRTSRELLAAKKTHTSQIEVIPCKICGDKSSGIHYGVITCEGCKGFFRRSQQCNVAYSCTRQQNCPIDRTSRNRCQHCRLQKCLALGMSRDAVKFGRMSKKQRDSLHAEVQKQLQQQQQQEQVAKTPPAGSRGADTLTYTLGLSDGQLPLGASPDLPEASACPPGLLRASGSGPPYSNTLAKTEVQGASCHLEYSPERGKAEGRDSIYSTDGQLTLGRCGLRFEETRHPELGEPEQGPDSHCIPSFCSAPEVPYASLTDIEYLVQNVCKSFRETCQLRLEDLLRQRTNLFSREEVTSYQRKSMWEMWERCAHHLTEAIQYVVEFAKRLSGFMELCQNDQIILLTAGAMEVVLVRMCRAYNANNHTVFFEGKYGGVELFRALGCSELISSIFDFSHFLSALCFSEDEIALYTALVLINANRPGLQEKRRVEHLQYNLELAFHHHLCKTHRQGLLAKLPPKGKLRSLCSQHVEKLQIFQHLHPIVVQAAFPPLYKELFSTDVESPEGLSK
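Schneider cells (Drosophila), stable Gal4 DBD–ROR gamma + UAS-luc; 1 hr cmpd preincubation; Cu2+ induction 700 uM final; 20 hr ambient; luminescence.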
ELG1 DNA repair = blocks ELG1-dependent DNA repair in HEK293T cells; HEK293T ELG1-luciferase reporter, luminescence, 16 h; DNA damage induced by 5-fluorouridine; Potency, µM (highest dose often 46.1 µM), for inactives: at the highest dose activity change, negative = inhibition, usual class: inhibitors; 330,000 tested, 2.3% active; also: potency is read from the fitted curve at half-maximal effect; nearly all actives have a fitted effect of over 55% in size
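In this reporter screen, reduction of luminescence relative to DMSO vehicle indicated activity. Compounds and 5-fluorouridine were added together to 2,000 cells per well, incubated for 16 hr at 37 °C, then developed with ONE-Glo.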
IL1B secr inh = inflammasome signaling inhibition, IL-1 beta readout; 360,000 tested, 4.7% active; activity change, % at 57.5 µM; THP-1 LPS/ATP IL-1B secretion, AlphaLISA, 16 h; active compounds read low; in the data active = activity change below about -50%; inconclusive = mostly about -30% to -49%
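THP-1 cells pretreated 1 hr with compounds (up to 57.5 uM final), then stimulated with LPS (250 ng/mL final) plus ATP (1.25 mM final); secreted IL-1B measured by AlphaLISA after 16 hr, decreased signal indicating inhibition.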
Numbers without * were called inactive; ? = inconclusive; . = no result shown; ! = not confirmed by another sample; [ ] = remark or other dose. Unless noted, calls follow the shape of the dose curve; as a rule, active = well fitted curve in the direction sought with a large enough effect; inconclusive = small, poorly fitted or top-dose-only effect, or another doubt; inactive = no such curve, though single readings can be large; an effect the other way counts as inactive or inconclusive. % is scaled to controls: 0 for no effect and ±100 for the full control effect.

SMILES	DT40 TDP1 CPT	VP16 counter	DT40 TDP1 no CPT	RORg inh	ELG1 DNA repair	IL1B secr inh
O=P(c1ccccc1)(c1ccccc1)C(c1ccco1)N1CCOCC1 (stereo unspecified)	?	4.8%	?	2.24µM*	-13.7%	-3.2
CN(C)CCNc1cccc2sc3ccc(O)cc3c(=O)c12	0.184µM*	.	0.326µM*	.	.	-94.7*
N#C/C(=C\c1c(Cl)cccc1Cl)c1nc2ccccc2[nH]1	?	-18.6%	-26.0%	-31.4%	0.0%	-93.4*
CC1=NN(c2cccc(C(=O)O)c2)C(=O)/C1=C\C=C\c1ccco1	?	?	?	3.55µM*	?	-95.8*
COc1ccc(N=C(C)C2C(=O)c3ccccc3C2=O)cc1	?	.	?	.	.	-6.9
O=C(Cc1ccccc1)Nc1ccc(NC(=S)NC(=O)c2ccccc2)cc1	-23.3%	-18.5%	?	-36.4%	-15.5%	-22.5
CC(C)CCn1c(N)c(S(=O)(=O)c2cccs2)c2nc3ccccc3nc21	?	?	?	-5.4%	?	-87.6*
COc1ccccc1Nc1cc(C(=O)NCCCN2CCOCC2)c2ccccc2n1	5.2%	8.6%	?	29.5%	-22.9%	-4.6
COc1ccccc1/C=C1/C(=O)N(c2ccccc2)N=C1C	-22.2%	-1.2%	-17.3%	-18.1%	7.3%	2.7
O=C(Nc1nnc(-c2cccs2)o1)c1cccc(C(F)(F)F)c1	5.17µM*	0.112µM*	5.17µM*	0.112µM*	14.2%	72.7
O=C(CN1CCN(C(=O)c2ccco2)CC1)Nc1cccc(S(=O)(=O)N2CCCC2)c1	-8.9%	.	0.1%	.	-2.4%	21.4
Cc1nc2ccc(NC(=O)COc3ccccc3)cc2s1	0.6%	0.4%	-22.8%	2.5%	?	17.7
CC(=O)c1cccc(NC(=O)c2cc3sc(Cl)cc3n2C)c1	-26.5%	.	?	.	.	.
Cc1ccc(CN=C(Nc2ccccc2)NC2CCCCC2)cc1	20.6µM*	-6.0%	20.6µM*	24.5%	-12.9%	-87.1*
COc1cc(Cl)c(C)cc1NC(=O)Cc1ccc(OC)c(OC)c1	-28.3%	-11.2%	14.6µM*	28.8%	?	-21.2
Cc1nnsc1C(=O)Oc1ccc(Cl)cc1	-0.8%	.	5.6%	.	.	.
Cc1ccc(S(=O)(=O)N2C(c3ccccc3)CC(=O)C3CN(S(=O)(=O)c4ccc(Cl)cc4)C(c4ccccc4)CC32)cc1 (stereo unspecified)	?	.	?	.	.	-22.4
CCOC(=O)c1ccc(NCc2nc3ccccc3[nH]2)cc1	16.4µM*	?	16.4µM*	?	?	12.8
C[C@@]12CCC=C[C@H]1[C@H](c1ccccc1Br)N(Cc1ccccc1)C2=O	?	-26.1%	16.4µM*	37.1%	-13.5%	9.7
CCCCCCCCCCCCCC[n+]1ccc(C)cc1	0.422µM*	3.98µM*	0.376µM*	?	.	.
Cc1cc2nc(CSc3ccc(Cl)cc3)cc(=O)n2[nH]1	?	?	?	11.2µM*	?	47.1
Cc1ccnc(Nc2nc(-c3sc(C)nc3C)cs2)c1	14.6µM*	.	?	.	.	-100.3*
Cc1cc(-c2nc3cc(F)ccc3s2)ccc1N	-17.3%	.	-5.5%	.	.	-75.5*
CCN(CCCNC(=O)CCCn1c(=O)[nH]c2ccccc2c1=O)c1cccc(C)c1	?	-8.0%	20.6µM*	22.0%	-11.6%	?
O=C(NCc1ccccc1)C(=O)Nc1ccc2nc3n(c(=O)c2c1)CCCCC3	0.9%	.	-18.4%	.	.	.
SMILES	DT40 TDP1 CPT	VP16 counter	DT40 TDP1 no CPT	RORg inh	ELG1 DNA repair	IL1B secr inh
COc1ccc(CNC(=O)c2ccc3c(c2)N(Cc2ccccc2F)C(=O)c2ccccc2S3=O)cc1 (stereo unspecified)	-6.7%	.	?	.	.	.
Cc1cccc(NC(=S)Nc2ccccn2)c1C	-21.1%	1.78µM*	?	1.12µM*	?	26.9
Cc1ccc(Cl)cc1N1CCN(C(=O)COc2cc(=O)n(C)c3ccccc23)CC1	?	.	23.1µM*	.	.	.
COc1cccc(CNC(=O)CCC2CCCN(Cc3cc4ccccc4o3)C2)c1 (stereo unspecified)	18.4µM*	-16.4%	25.9µM*	0.0%	?	-60.0*
CC(=O)N1CCc2ccccc2C1CC(=O)O (stereo unspecified)	0.8%	-0.3%	-6.8%	14.2%	3.3%	9.1
CCN(C(=O)COC(=O)CCCOc1ccccc1)c1c(N)n(Cc2ccccc2)c(=O)[nH]c1=O	-26.6%	.	-29.7%	.	-1.1%	-8.2
CC1=C(/C=C/C(C)=C/C=C/C(C)=C/C(=O)O)C(C)(C)CCC1	?	-3.7%	?	5.01µM*!	20.7%	50.6
Nc1ccc(S(=O)(=O)Nc2nccc(/C=C/c3ccc(Cl)cc3Cl)n2)cc1	-2.6%	4.9%	-9.4%	4.9%	24.5%	-9.9
CCCCN(CCCC)C(=O)CN(C)S(=O)(=O)c1ccc2c(c1)c(=O)n(C)c(=O)n2C	23.1µM*	.	?	.	.	.
O=C(NC(NC(=S)Nc1ccccc1Cl)C(Cl)(Cl)Cl)c1cccc(Cl)c1 (stereo unspecified)	4.61µM*	12.6µM*	8.2µM*	?	?	-87.4*
CC1Sc2ccc(C(=O)NCc3ccccn3)cc2NC1=O (stereo unspecified)	0.82µM*	.	0.651µM*	.	12.2%	7.8
CCOC(=O)c1cc2c(=O)n3cccc(C)c3nc2n(CCCOC)c1=NC(=O)c1cccnc1	-27.8%	-13.1%	23.1µM*	-19.4%	-19.6%	?
Cc1cccc(C)c1NC(=S)NCc1ccccc1	-16.9%	-0.5%	-17.3%	18.5%	-6.8%	18.9
NC(=O)CSc1nc2ccccc2n1Cc1ccccc1	-5.6%	-0.7%	24.3%	28.4%	-6.2%	11.7
Cc1ccc(C(=O)Nc2ccccc2C(=O)O)cc1S(=O)(=O)Nc1ccccc1	-29.4%	15.5%	23.1µM*	-30.4%	-20.6%	10.2
OC(Cc1cccnc1)c1ccccc1 (stereo unspecified)	-2.0%	.	1.6%	.	.	-5.7
O=C(N/N=C/c1cccc([N+](=O)[O-])c1)c1cccc2cc[nH]c12	-11.9%	1.7%	-25.8%	-0.8%	-7.4%	10.7
Cc1nc(SCC(=O)Nc2c(C)n(C)n(-c3ccccc3)c2=O)n[nH]1	-10.4%	-11.4%	-5.4%	-11.3%	9.0%	4.7
CCOc1ccc(NC(=O)NCc2ccc3c(c2)OCO3)cc1	-2.8%	-0.4%	3.4%	19.8%	-2.7%	-2.9
COc1ccc(CCn2c(-c3ccc(F)cc3)nc3c(c(=O)c4ccccc4n3C)c2=O)cc1OC	-1.4%	2.6%	-28.5%	13.3%	-26.2%	52.2
CC(C)CNC(=O)C1CCN(Cc2ccc(OCc3ccccc3)cc2)CC1	?	26.0%	?	-8.3%	?	14.6
